Assay outcomes (PubChem BioAssay)
Compounds with a hit are over-represented: about 12% of the library has one in this group of screens.
G9a block – blocks human histone lysine methyltransferase G9a. Q96KQ7. G9a H3K9 monomethylation, AlphaScreen, 2 h. Potency, µM (titrated, usually from 102 µM), actives largely listed as inhibitors. hit rate 8.8% among 350,000; further: nearly all actives have a fitted effect of over 75% in size
Target sequence (Q96KQ7 913-1193 limits assumed): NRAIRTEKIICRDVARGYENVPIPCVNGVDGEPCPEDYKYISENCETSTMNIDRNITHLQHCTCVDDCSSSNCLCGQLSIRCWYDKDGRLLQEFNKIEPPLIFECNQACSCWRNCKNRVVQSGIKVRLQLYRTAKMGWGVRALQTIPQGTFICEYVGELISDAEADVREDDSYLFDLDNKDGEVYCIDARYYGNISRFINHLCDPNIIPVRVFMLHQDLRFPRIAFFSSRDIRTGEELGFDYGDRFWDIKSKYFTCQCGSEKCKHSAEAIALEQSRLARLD
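Readings reflect AlphaScreen signal from monomethyl-H3K9 antibody detection. HMT at 20 nM; substrate b-H3K9 500 nM; cofactor SAM 20 uM; 2 h RT reaction; compounds tested as titrations in qHTS with 15 min preincubation.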
Sfp inh – inhibitors of Bacillus subtilis Sfp phosphopantetheinyl transferase; Potency, µM, most hits filed as inhibitors; Biochemical Sfp PPTase activity, qHTS; hit rate 3.5% among 310,000;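 further: the enzyme is Sfp with the accession as filed and its product quenches rhodamine fluorescence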
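Buffer: 50 mM Hepes-Na pH 7.6, 10 mM MgCl2, 0.01% Nonidet P-40, 0.01% BSA. Enzyme 15 nM, pre-exposed to compound 15 min; substrates then added and fluorescence change tracked over 30 min.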
JMJD2A Tudor – JMJD2A Tudor domain (human) inhibition | hit rate 4.4% among 390,000 | O75164 | AlphaScreen JMJD2A-Tudor / H3K4me3 peptide binding | Potency, µM (top dose mostly 114 µM), usual class: inhibitors; further: nearly all actives have a fitted effect of over 50% in size
BAZ2B inh – inhibitors of human BAZ2B bromodomain; Q9UIF8; AlphaScreen BAZ2B-H3K14Ac peptide displacement; Potency, µM (titrated, usually from 114 µM), usual class: inhibitors; hit rate 4.4% among 360,000; AID 504333; further: nearly all actives have a fitted effect of over 60% in size
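Multi-concentration screen (max 110 uM) measuring displacement of acetylated histone H3 peptide from BAZ2B by AlphaScreen, using 50 nM protein, 50 nM peptide and 10 ug/mL streptavidin donor plus Ni-chelate acceptor beads.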
HP1b binding inh – blocks HP1-beta chromodomain binding to methylated histone tails; P83916; AlphaScreen HP1-beta / biotin-H3K9me3 peptide binding; Potency, µM (titrated, usually from 114 µM), usual class: inhibitors; hit rate 0.56% among 390,000; further: nearly all actives have a fitted effect of over 70% in size
Target sequence (P83916 whole entry, looked up): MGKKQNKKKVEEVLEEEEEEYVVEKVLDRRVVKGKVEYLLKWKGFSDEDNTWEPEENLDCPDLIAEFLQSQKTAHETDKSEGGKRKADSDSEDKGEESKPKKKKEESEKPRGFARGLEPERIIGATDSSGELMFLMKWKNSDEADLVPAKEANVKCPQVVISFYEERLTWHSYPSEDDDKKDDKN
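Compound inhibition of the preformed complex between 50 nM HP1-beta and 50 nM biotinylated H3K9me3 peptide was read by AlphaScreen. Buffer was PBS pH 7.4 with 0.01% Tween-20. Incubations ran 30 min at room temperature, with 10 ug/mL donor/acceptor beads.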
Each line names hits and unclear results; the compound was inactive in the other large screens. The call rests on the fitted dose curve; in most records, active means well fitted curve in the direction sought with a large enough effect; inconclusive means small, poorly fitted or top-dose-only effect, or another doubt; inactive means no such curve, though single readings can be large; an effect the other way counts as inactive or inconclusive.

CCN(CC)c1ccc(/C=C2\CCC(/C=C(\C#N)C(=O)Nc3ccccc3F)=C2N2CCOCC2)cc1	G9a block inconclusive, JMJD2A Tudor inconclusive, BAZ2B inh inconclusive, HP1b binding inh inconclusive
O=C(CSc1ncn[nH]1)NCc1ccc(Cl)cc1	none
COc1ccc(-c2cc3nc(C)c(CCC(=O)NCCc4ccc(Cl)cc4)c(C)n3n2)c(OC)c1	none (no result: Sfp inh)
Cn1c2c(c(=O)n(C)c1=O)C(c1cccc(O)c1)CC(=O)N2 (centres undefined)	none (no result: Sfp inh)
CC(C)CO/N=C1/C[C@@H](O)[C@@H](O)[C@@H]2[C@@H]3C(=O)N([C@@H](C)c4ccccc4)C(=O)[C@H]3CC[C@H]12	none (no result: G9a block, JMJD2A Tudor, BAZ2B inh, HP1b binding inh)
O=C(Cn1cnc([N+](=O)[O-])n1)N/N=C/c1cccc(Cl)c1	none
Cc1ccc(S(=O)(=O)N2CCN(C(=O)Cc3ccc(S(=O)(=O)N4CCOCC4)s3)CC2)cc1	G9a block 79.4µM
CCc1ncc(CN2CCCC(C(=O)Nc3cccc(-c4cccc(C)c4)c3)C2)cn1 (centres undefined)	JMJD2A Tudor 79.4µM
O=C(Nc1ccccc1)C(Cl)C(=O)c1ccccc1 (centres undefined)	Sfp inh 14µM
C[C@H]1CN([C@@H](C)CO)C(=O)c2cc(NC(=O)C3CCCCC3)ccc2O[C@H]1CN(C)C(=O)Nc1ccc2c(c1)OCO2	none (no result: G9a block, Sfp inh, BAZ2B inh)
O=C(COc1ccccc1)NC1CCSc2ccccc21 (centres undefined)	G9a block 6.31µM (no result: Sfp inh)
CN1c2ccccc2N(C)C1(C)c1ccccc1	G9a block inconclusive, Sfp inh inconclusive, JMJD2A Tudor 8.9µM, HP1b binding inh inconclusive
COc1cccc(N2C(=O)C(c3ccccc3)=C(c3nc4ccccc4s3)C2NC(C)=O)c1 (centres undefined)	none
Cc1[nH]c(=S)c(C#N)c(-c2ccccc2)c1C(=O)Nc1ccccc1	G9a block inconclusive, Sfp inh 28µM, JMJD2A Tudor 79µM
Cc1c(C)n(C)c2ccc(C(=O)NCc3cccs3)cc12	G9a block 50µM, JMJD2A Tudor inconclusive, BAZ2B inh inconclusive
COC(=O)C1=C(C(=O)OC)SC2(S1)C(C(=O)OC)=C(C(=O)OC)SC1=C2c2cc(C)ccc2NC1(C)C	G9a block inconclusive, Sfp inh 2.82µM, JMJD2A Tudor 56.2µM, BAZ2B inh inconclusive
COc1ccc(NC(=O)c2cc(-c3ccco3)nc3ccccc23)cc1	JMJD2A Tudor inconclusive (no result: G9a block, Sfp inh, BAZ2B inh)
Cc1cc(/C=C(\C#N)C(=O)O)c(C)n1CC1CCCO1 (centres undefined)	G9a block inconclusive, JMJD2A Tudor 14.1µM, HP1b binding inh inconclusive
C=CCn1c(SCC(=O)NC2CCCC2)nnc1-c1cccnc1	none (no result: G9a block)
Cc1ccc(-c2nc(NC(=O)CSc3ncnc4sc5c(c34)CCC(C)C5)ns2)cc1 (centres undefined)	none (no result: Sfp inh)
O=C(CSc1nccc(=O)[nH]1)c1ccccc1Br	G9a block 7.9µM, Sfp inh 50µM
O=C1C=CC(=O)N1CCNc1ncc(C(F)(F)F)cc1Cl	G9a block 2.5µM, Sfp inh 7.1µM, JMJD2A Tudor inconclusive
CC(C)OCCCn1c(=O)c2ccccc2n2c(-c3ccccc3F)nnc12	none (no result: Sfp inh)
COCCNC(=O)c1cnc2sc(N3CCC(C)CC3)nn2c1=O	none (no result: Sfp inh)
Cc1cc(C)cc(OCCCCn2cncn2)c1	G9a block 10µM, JMJD2A Tudor 28µM, BAZ2B inh inconclusive, HP1b binding inh inconclusive
Cn1c(CSCc2ccccc2Cl)n[nH]c1=S	JMJD2A Tudor inconclusive (no result: G9a block)
Cc1cccc(NC(=S)NCC2CCCO2)c1 (centres undefined)	G9a block 50µM
O=C(Nc1cc(N2CCCCC2)ncn1)c1ccc(F)cc1	none
COc1cc(OC)c(C2C(C#N)=C(N)Oc3cc(C)n(CCCN4CCOCC4)c(=O)c32)cc1OC (centres undefined)	none
COc1ccc(CC(=O)NCCc2ccc(Cl)cc2Cl)cc1	none
CCC(C(=O)Nc1cc(F)ccc1F)n1nc(-c2cc(C)ccc2C)ccc1=O (centres undefined)	none (no result: Sfp inh)
N#C/C(=C\C1=C(N2CCOCC2)C(=C\c2ccc(Cl)cc2)/CC1)C(=O)Nc1ccccc1F	G9a block 10µM, BAZ2B inh 25.1µM, HP1b binding inh inconclusive
COc1cccc(NC(=O)COC(=O)C2=NN(c3ccccc3)C(=O)CC2)c1	none (no result: G9a block, Sfp inh, BAZ2B inh)
Cc1ccc(C2=NN(C(=O)CCC(=O)O)C(c3cn(-c4ccccc4)nc3-c3ccc(C)cc3)C2)cc1 (centres undefined)	G9a block inconclusive, Sfp inh 89µM, JMJD2A Tudor 50µM (no result: BAZ2B inh)
Cc1ccc(C(=O)NC(=S)Nc2ccccc2N2CCOCC2)cc1C	G9a block 22µM, JMJD2A Tudor inconclusive, BAZ2B inh inconclusive, HP1b binding inh inconclusive
Cn1c(SCC(=O)NNC(=O)Cc2ccccc2)nc2ccccc2c1=O	JMJD2A Tudor 22.4µM
Cc1ccc(Cl)cc1N1CCN(C(=O)c2cnn(-c3ccc(Cl)cc3)c2C2CCNCC2)CC1	G9a block 8.9µM, BAZ2B inh inconclusive (no result: Sfp inh)
Cc1oc(-c2cccc(Cl)c2)nc1CN1CCCC(C(=O)N2CCN(c3ccc(F)cc3)CC2)C1 (centres undefined)	G9a block 18µM, JMJD2A Tudor 40µM, BAZ2B inh 10µM, HP1b binding inh inconclusive (no result: Sfp inh)
CN(CCCC1CCCC1)C(=O)CC1C(=O)NCCN1Cc1cccc(F)c1F (centres undefined)	none
CSc1nsc(/C=C/Nc2ccc(Cl)cc2)c1C#N	BAZ2B inh inconclusive
Cc1ccc(CNC(=O)c2oc3ccc(S(=O)(=O)N4CCCC(C)C4)cc3c2C)cc1 (centres undefined)	none (no result: Sfp inh)
O=C(CNCCc1ccccc1)Nc1ccc(C(=O)N2CCCCC2)cc1	G9a block 11µM, JMJD2A Tudor 22µM, BAZ2B inh 40µM, HP1b binding inh inconclusive
CCc1ccc(OCCCSc2nc(-c3ccc(C(C)(C)C)cc3)nc3cc(=O)[nH]n23)cc1	JMJD2A Tudor 25µM, BAZ2B inh 50µM (no result: Sfp inh)
COc1cccc2c1C(=O)c1c(O)c3c(c(O)c1C2=O)C[C@](O)(C(=O)CO)C[C@H]3O[C@@H]1C[C@H](N)[C@H](O)[C@H](C)O1	G9a block inconclusive (no result: JMJD2A Tudor, BAZ2B inh, HP1b binding inh)
O=C(O)/C=C/c1ccc(S(=O)(=O)Nc2ccc(OCc3ccccc3)cc2)cc1	none
O=C(NC1=NCCS1)c1cccc(S(=O)(=O)N2CCCCC2)c1	none (no result: JMJD2A Tudor, HP1b binding inh)
CC1CN(c2oc(COc3ccc(Cl)cc3Cl)nc2C#N)CC(C)O1 (centres undefined)	G9a block inconclusive, JMJD2A Tudor inconclusive, BAZ2B inh 35µM
CN(C)c1ccc(CN(C(=O)/C=C/c2ccccc2Cl)C2CCS(=O)(=O)C2)cc1 (centres undefined)	JMJD2A Tudor 45µM, BAZ2B inh 25µM
CN1C(=O)C(O)(CC(=O)/C=C/c2ccco2)c2cc(Br)ccc21 (centres undefined)	G9a block 35µM, Sfp inh 45µM
O=C(CNC(=O)c1ccncc1)N/N=C/c1ccccn1	Sfp inh 56.2µM, JMJD2A Tudor inconclusive, BAZ2B inh 79.4µM
O=C(CCCc1nc2ccccc2s1)N1CCN(c2ccccc2)CC1	G9a block inconclusive, Sfp inh 44.7µM
COc1ccc(N=C2C(=O)N3c4c(cccc42)C(C)=CC3(C)C)cc1	G9a block 10µM, JMJD2A Tudor 14µM, BAZ2B inh 35µM, HP1b binding inh 28µM
O=C(COC(=O)/C=C/c1cccs1)Nc1nc(-c2ccccc2)cs1	G9a block 1.1µM
